Test [1] can be described thus: qHTS assay to identify small molecule antagonists of the glucocorticoid receptor (GR) signaling pathway - cell viability counter screen (AID 720693). Note: nearly all actives have a fitted effect of over 55% in size. For orientation: qHTS replaces the single test concentration by a dilution series.
The nature of test [2]: qHTS assay for identifying genotoxic compounds that show differential cytotoxicity against isogenic chicken DT40 cell lines with known DNA damage response pathways - wild type cell line (AID 743012). Note: nearly all actives have a fitted effect of over 60% in size. Note: potency is the fitted concentration of half-maximal effect. An outline of the steps: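 300 wt DT40 cells/well; cpd (DMSO) pintool-transferred after ~0.5 h at 37 C/5% CO2; 40 h incubation; CellTiter-Glo added, 30 min RT; luminescence read.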

The nature of test [3]: qHTS assay for identifying genotoxic compounds that show differential cytotoxicity against isogenic chicken DT40 cell lines with known DNA damage response pathways - Rev3 mutant cell line (AID 743014). Note: nearly all actives have a fitted effect of over 55% in size. Note: potency is the fitted concentration of half-maximal effect.
A short description of test [4]: qHTS assay for identifying genotoxic compounds that show differential cytotoxicity against isogenic chicken DT40 cell lines with known DNA damage response pathways - Rad54/Ku70 mutant cell line (AID 743015). Note: nearly all actives have a fitted effect of over 60% in size. Note: potency is the fitted concentration of half-maximal effect.
The nature of test [5]: qHTS assay to identify small molecule antagonists of the androgen receptor (AR) signaling pathway - cell viability counter screen (AID 743033; note: nearly all actives have a fitted effect of over 45% in size).
Test [6] is described as follows: qHTS assay to identify small molecule antagonists of the androgen receptor (AR) signaling pathway using the MDA cell line - cell viability counter screen (AID 743041; note: nearly all actives have a fitted effect of over 45% in size; note: potency is the fitted concentration of half-maximal effect). An outline of the steps:
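qHTS viability read-out; MDA-kb2 AR-luc; R1881-stimulated; 16 h exposure at 37C, 0% CO2; CellTiter-Fluor, 30 min; fluorescence intensity.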

Test [7] in a line: qHTS assay to identify small molecule antagonists of the thyroid receptor (TR) signaling pathway - cell viability counter screen (AID 743064). Note: nearly all actives have a fitted effect of over 50% in size. An outline of the steps: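 Plate GH3.TRE-Luc cells; incubate 4 h at 37 °C; add compound, then T3 to 1 nM final; incubate 23.5 h; add CellTiter-Fluor; incubate 30 min at 37 °C, 5% CO2; read fluorescence.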
Test [8] can be described thus: qHTS assay to identify small molecule antagonists of the thyroid receptor (TR) signaling pathway (AID 743065). Note: nearly all actives have a fitted effect of over 55% in size. Note: potency is the fitted concentration of half-maximal effect. An outline of the steps:
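GH3.TRE-Luc rat pituitary cells carrying two TR response elements driving luciferase were plated for 4 h, given compound plus 1 nM T3 (final), and incubated 23.5 h at 37 C. ONE-Glo luminescence measured reporter inhibition; CellTiter-Fluor fluorescence tracked cytotoxicity.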

Test [9] relates to thyroid hormone receptor (rat, GH3 cells). Description: qHTS assay to identify small molecule agonists of the thyroid receptor (TR) signaling pathway (AID 743066; calls by dose curve).
Test [10] has as its target Estrogen receptor (Homo sapiens) (UniProt P03372). Put plainly: qHTS assay to identify small molecule antagonists of the estrogen receptor alpha (ER-alpha) signaling pathway (AID 743069; active = well fitted curve in the direction sought with a large enough effect in the signal ratio in the repeat runs, not every such curve was filed as active; inconclusive = weak or mixed curves, or effect the other way; inactive = no such curve, though single readings can be large or run the other way; the % refers to the signal ratio; note: potency is the fitted concentration of half-maximal effect). An outline of the steps:
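Screening used a UAS-driven beta-lactamase reporter integrated into HEK293 cells expressing ER-alpha, stimulated with 17beta-estradiol alongside test compounds over 18 hr at 37C; signal came from LiveBLAzer B/G FRET fluorescence.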

Test [11] is described as follows: qHTS assay to identify small molecule antagonists of the estrogen receptor alpha (ER-alpha) signaling pathway - cell viability counter screen (AID 743074; calls by dose curve; note: nearly all actives have a fitted effect of over 45% in size).
Test [12] has as its target Estrogen receptor (Homo sapiens) (UniProt P03372). Put plainly: qHTS assay to identify small molecule agonists of the estrogen receptor alpha (ER-alpha) signaling pathway (AID 743075; calls by dose curve).
Test [13] shares this target. Put plainly: qHTS assay to identify small molecule agonists of the estrogen receptor alpha (ER-alpha) signaling pathway using the BG1 cell line (AID 743079). Note: nearly all actives have a fitted effect of over 20% in size.
The nature of test [14]: qHTS assay to identify small molecule antagonists of the estrogen receptor alpha (ER-alpha) signaling pathway using the BG1 cell line (AID 743080; calls by dose curve;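 note: BG1 cells stimulated with 17beta-estradiol alongside compound; series mostly up to about 70 µM; nearly all actives have a fitted effect of over 25% in size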). The method, boiled down: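 Seeding, 24 h rest, compound transfer from DMSO, 17beta-estradiol addition, 21.5 h incubation, CellTiter-Fluor (30 min, 37 C), then ONE-Glo (30 min, room temperature): this sequence was run on BG1-Luc-4E2 reporter cells.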

The nature of test [15]: qHTS assay to identify small molecule antagonists of the estrogen receptor alpha (ER-alpha) signaling pathway using the BG1 cell line - cell viability counter screen (AID 743081).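 Note: compound given together with 17beta-estradiol as the ER stimulus; nearly all actives have a fitted effect of over 45% in size.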 Note: potency is the fitted concentration of half-maximal effect.
The target in the next test is Aromatase (Homo sapiens) (UniProt P11511). Put plainly: qHTS assay to identify aromatase inhibitors (AID 743083). Note: series mostly up to about 70 µM; nearly all actives have a fitted effect of over 55% in size.
Sequence of Aromatase (Homo sapiens) (P11511 whole entry, looked up): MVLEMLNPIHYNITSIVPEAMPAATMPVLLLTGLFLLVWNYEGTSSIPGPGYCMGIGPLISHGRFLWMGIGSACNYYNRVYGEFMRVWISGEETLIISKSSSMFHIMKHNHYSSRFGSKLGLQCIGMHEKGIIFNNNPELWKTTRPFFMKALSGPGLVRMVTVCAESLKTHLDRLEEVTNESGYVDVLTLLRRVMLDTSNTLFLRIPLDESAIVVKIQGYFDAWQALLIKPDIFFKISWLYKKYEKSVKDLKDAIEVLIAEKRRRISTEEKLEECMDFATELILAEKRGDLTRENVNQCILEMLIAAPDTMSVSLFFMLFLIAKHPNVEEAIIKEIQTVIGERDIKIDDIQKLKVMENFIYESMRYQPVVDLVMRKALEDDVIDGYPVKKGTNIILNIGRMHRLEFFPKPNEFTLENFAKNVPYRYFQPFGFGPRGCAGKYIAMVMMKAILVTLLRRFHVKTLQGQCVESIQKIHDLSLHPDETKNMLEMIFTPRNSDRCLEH
For test [16], the target named is Androgen receptor (Homo sapiens) (UniProt P10275). Description: qHTS assay to identify small molecule agonists of the androgen receptor (AR) signaling pathway using the MDA cell line (AID 743040; note: nearly all actives have a fitted effect of over 20% in size). An outline of the steps: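 Agonist activity is measured as luciferase luminescence in human MDA-kb2 cells whose MMTV reporter responds to both AR and GR. Compounds in DMSO incubate 16 h at 37C, 0% CO2, and ONE-Glo is read after 30 min.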
Sequence of Androgen receptor (Homo sapiens) (P10275 whole entry, looked up): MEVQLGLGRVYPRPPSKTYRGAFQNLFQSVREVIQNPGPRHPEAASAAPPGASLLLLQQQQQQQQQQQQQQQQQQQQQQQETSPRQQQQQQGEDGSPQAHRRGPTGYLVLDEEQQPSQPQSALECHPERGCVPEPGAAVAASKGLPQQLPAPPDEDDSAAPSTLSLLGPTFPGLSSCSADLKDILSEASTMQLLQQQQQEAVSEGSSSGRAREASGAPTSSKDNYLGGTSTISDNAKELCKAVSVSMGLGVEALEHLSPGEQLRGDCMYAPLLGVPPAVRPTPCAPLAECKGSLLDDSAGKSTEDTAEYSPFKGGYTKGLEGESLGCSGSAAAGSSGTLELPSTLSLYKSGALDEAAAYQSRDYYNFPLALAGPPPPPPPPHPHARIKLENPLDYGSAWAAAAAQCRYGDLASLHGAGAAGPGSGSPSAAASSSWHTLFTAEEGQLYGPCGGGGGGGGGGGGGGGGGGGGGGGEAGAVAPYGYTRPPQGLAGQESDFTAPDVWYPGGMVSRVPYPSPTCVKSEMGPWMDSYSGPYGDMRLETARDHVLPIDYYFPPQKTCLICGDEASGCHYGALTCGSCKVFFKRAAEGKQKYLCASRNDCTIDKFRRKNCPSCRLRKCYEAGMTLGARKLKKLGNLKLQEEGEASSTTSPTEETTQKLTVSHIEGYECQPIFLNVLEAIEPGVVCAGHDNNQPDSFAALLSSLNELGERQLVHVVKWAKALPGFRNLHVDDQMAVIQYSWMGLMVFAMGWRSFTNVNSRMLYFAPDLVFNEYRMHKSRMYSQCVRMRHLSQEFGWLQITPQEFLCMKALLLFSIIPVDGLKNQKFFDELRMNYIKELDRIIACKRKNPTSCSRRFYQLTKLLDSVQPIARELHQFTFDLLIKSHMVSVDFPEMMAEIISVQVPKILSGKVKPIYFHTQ

For test [17] the target is unchanged. Description: qHTS assay to identify small molecule antagonists of the androgen receptor (AR) signaling pathway using the MDA cell line (AID 743042; note: nearly all actives have a fitted effect of over 55% in size). The method, boiled down:
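MDA-kb2 cells (human breast carcinoma, stably carrying an MMTV-luciferase reporter responsive to AR and GR) were plated at 3,000 cells/well and preincubated 5 hr at 37C, then given compound plus R1881 agonist for 16 h. ONE-Glo luminescence was read.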

Test [18] has the same target. Put plainly: qHTS assay to identify small molecule agonists of the androgen receptor (AR) signaling pathway (AID 743036; active = well fitted activation curve with a large enough effect in the signal ratio in the repeat runs, with a control signal flat, not every such curve was filed as active; inconclusive = weak or mixed curves, or effect the other way; inactive = no such curve, though single readings can be large or run the other way; the % refers to the signal ratio). The method, boiled down: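 Reporter line: GeneBLAzer AR-UAS-bla-GripTite (HEK293). Steps: plate cells, 4 h rest, add compounds, 16 h at 37C, add LiveBLAzer B/G substrate, 2 h at RT, read fluorescence.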

Consider eight compounds from PubChem BioAssay (Tox21).

The structures appear in SMILES notation. Several values for one entry are separate records, joined by “and”; a condition that tells them apart may be missing. Identical values can stand only once. Activity calls are given as the source filed them. Unless noted, calls come from the whole dose curve; as a rule, active = well fitted curve in the direction sought with a large enough effect in the repeat runs; inconclusive = weak or mixed curves; inactive = no such curve, though single readings can be large; an effect the other way counts as inactive or inconclusive.

Sequence of Estrogen receptor (Homo sapiens) (P03372 whole entry, looked up): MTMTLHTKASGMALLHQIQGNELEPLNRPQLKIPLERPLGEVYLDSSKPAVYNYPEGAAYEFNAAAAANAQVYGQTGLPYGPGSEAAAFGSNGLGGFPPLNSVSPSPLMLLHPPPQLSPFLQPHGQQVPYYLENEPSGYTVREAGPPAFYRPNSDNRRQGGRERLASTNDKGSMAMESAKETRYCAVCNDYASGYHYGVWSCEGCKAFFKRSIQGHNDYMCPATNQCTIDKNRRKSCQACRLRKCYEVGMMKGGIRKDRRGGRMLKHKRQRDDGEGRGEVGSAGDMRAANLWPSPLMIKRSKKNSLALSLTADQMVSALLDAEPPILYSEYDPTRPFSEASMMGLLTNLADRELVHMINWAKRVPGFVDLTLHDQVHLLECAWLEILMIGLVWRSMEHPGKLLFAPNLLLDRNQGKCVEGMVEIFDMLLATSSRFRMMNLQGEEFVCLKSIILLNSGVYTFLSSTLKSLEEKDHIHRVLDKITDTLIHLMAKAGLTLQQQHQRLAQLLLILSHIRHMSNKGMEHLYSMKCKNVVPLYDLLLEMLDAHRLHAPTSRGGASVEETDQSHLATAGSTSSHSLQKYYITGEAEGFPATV

As for `O=C(O)COc1ccc(Cl)cc1`, the Potency entry in test [1], in [2], in [3], in [4], in [5] and in test [6] was “inactive” throughout. Further, the Potency entry in [7], in test [8], in test [9], in test [10], in test [11] and in test [12] was “inactive” in each case. Further, the Potency entry (in test [13]; in [14]; in [15]; with Aromatase (Homo sapiens)) was “inactive” each time.

For `COP(=S)(OC)Oc1ccc([N+](=O)[O-])cc1Cl`, the Potency result in test [1], in test [2], in test [3], in test [4], in test [5] and in test [16] was “inactive” in each case. Also, the Potency entry in test [17], in [7], in [8], in test [9], in test [11] and in [12] was “inactive” each time. For the same compound, the Potency result (in test [13]; in [14]; in the test with Aromatase (Homo sapiens)) was “inactive” each time.

On to `Cl/C=C\Cl`, for which the Potency result in [1], in test [2], in test [3], in [4], in test [5] and in test [6] was “inactive” in each case. The Potency result in [7], in [8], in test [9], in [10], in test [11] and in [12] was “inactive” in each case. Besides, the Potency entry (in test [13]; in test [15]; with Aromatase (Homo sapiens)) was “inactive” throughout.

As to `CC(=O)C(C)(C)C`, the Potency result in test [1], in test [5], in [6], in [7], in [8] and in test [9] was “inactive” in each case. For the same compound, the Potency entry in test [10], in test [11], in [12], in [13], in [14] and in test [15] was “inactive” throughout. Further, the Potency result in the test with Aromatase (Homo sapiens) was “inactive”. Further, the Potency in test [2] was 45 µM (active); in [3], 3.18 µM (active); in test [4], 4.01 µM (active).

As to `[O-][Cl+]O`, the Potency result in [1], in [2], in [3], in test [4], in test [5] and in test [6] was “inactive” throughout. The Potency entry in test [7], in [8], in [9], in test [10], in [12] and in test [13] was “inactive” each time. The Potency result (in test [14]; in [15]; in the test with Aromatase (Homo sapiens)) was “inactive” in each case.

With `CCCCCCCCCCOC(=O)c1ccccc1C(=O)OCCCCCCCCCC`, the Potency result in test [1], in test [2], in [3], in [4], in test [5] and in [16] was “inactive” each time. Besides, the Potency entry in test [6], in test [7], in [11], in [12], in [13] and in [14] was “inactive” each time. In addition, the Potency result (in test [15]; with Aromatase (Homo sapiens)) was “inactive” throughout. Further, the call in test [18] was inactive.

With `O=[Se]=O`, the Potency entry (in test [1]; in test [5]; in [7]; in [9]; in test [12]; with Aromatase (Homo sapiens)) was “inactive” in each case. Further, the Potency in test [2] is 0.541 µM (active); in [3] it was 0.341 µM (active); in [4] it was 0.242 µM (active); in test [6] it was 19.2 µM (active); in test [8], 21.5 µM (active); in test [10], 6.12 µM [inconclusive] (active). In test [15], the Potency is 19.2 µM (active).

As for `O=C1CN=C(c2ccccc2)c2cc(Cl)ccc2N1CC1CC1`, the Potency result in test [1], in test [5], in test [6], in test [7], in test [9] and in [11] was “inactive” each time. For the same compound, the Potency entry (in [15]; in the test with Aromatase (Homo sapiens)) was “inactive” throughout. In addition, the Potency is 18.8 µM (active) in test [2]; 29.8 µM (active) and 64.2 µM (active) in [3]; 26.6 µM (active) in test [4]; 21.1 µM (active) and 51 µM (active) in test [8].
